# Source: PubChem BioAssay
# TRPV1 potentiator – HTS Assay for Compounds that Act as Potentiators of the Vanilloid Receptor 1 | TRPV1-expressing cells, Fluo-8 calcium influx, capsaicin EC20 potentiation | AID 540277, 2011 | hit rate 0.02% among 320,000 | potentiation, % at 8.33 µM; in the data active means potentiation above about 80%; inconclusive means between about 30% and that limit; further: 0% is about no effect
#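 TRPV1-expressing cells were cultured overnight at 35.5C and loaded with Fluo-8 calcium dye for 40 to 90 min at room temperature. After a 10 s baseline, compound was added and calcium influx was read kinetically for 3 min (ex 480/em 520 nm).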
# LDHA block – qHTS assay for inhibitors of human lactate dehydrogenase | L-lactate dehydrogenase A chain (Homo sapiens), P00338 | purified LDHA, NADH/diaphorase-resazurin fluorescence; hits give low values | activity change, % (values are at about 110 or 230 µM) | hit rate 0.15% among 480,000 | AID 1347041, 2019; in the data active means activity change below about -30%; inconclusive means mostly about -25% to -30%;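 further: plate controls were DMSO wells for no effect and wells without enzyme for full effect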
#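 Enzyme activity of human lactate dehydrogenase 5 (2 nM; 0.06 mM NADH, 0.2 mM pyruvate, 5 min, RT) is measured via a resazurin/diaphorase fluorescence readout of residual NADH.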
# TRPML1 ag – qHTS for Agonists of the Human Mucolipin Transient Receptor Potential 1 (TRPML1); Mucolipin-1 (Homo sapiens), Q9GZU1; TRPML1-expressing cells, Ca2+ dye fluorescence, FDSS; activation, % (test concentration not listed); hit rate 0.12% among 410,000; AID 624414, 2012; in the data active means activation above about 50%; inconclusive means mostly about 30% to 49%; further: 0% is about no effect
# Target sequence (Q9GZU1 whole entry, looked up): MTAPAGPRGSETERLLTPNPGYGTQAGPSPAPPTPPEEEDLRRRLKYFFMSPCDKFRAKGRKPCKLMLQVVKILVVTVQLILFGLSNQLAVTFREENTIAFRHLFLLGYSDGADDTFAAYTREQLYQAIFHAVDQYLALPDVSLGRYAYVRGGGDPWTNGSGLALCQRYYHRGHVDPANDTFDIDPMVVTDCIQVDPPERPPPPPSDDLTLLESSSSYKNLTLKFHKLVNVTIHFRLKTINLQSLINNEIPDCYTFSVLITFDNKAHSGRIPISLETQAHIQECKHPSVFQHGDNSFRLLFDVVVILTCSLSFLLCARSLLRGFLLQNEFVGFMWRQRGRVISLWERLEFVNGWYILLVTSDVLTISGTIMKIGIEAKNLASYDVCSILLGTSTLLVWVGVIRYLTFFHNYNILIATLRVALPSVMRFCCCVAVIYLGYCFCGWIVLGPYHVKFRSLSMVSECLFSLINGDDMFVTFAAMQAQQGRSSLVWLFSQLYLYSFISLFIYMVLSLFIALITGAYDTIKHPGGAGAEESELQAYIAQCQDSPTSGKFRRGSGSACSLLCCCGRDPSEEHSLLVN
#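 TRPML1-DL cells, Tet-induced overnight (~16 h, 37 degrees C), loaded 45-90 min at room temperature with Ca8 no-wash calcium dye plus quencher. FDSS fluorescence: 10 s baseline, compound pin-transfer, 110 s agonist read, then EC80 54-4 (4uM final) and 110 s antagonist read.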
# TRPML1 inh – qHTS for Inhibitors of the Human Mucolipin Transient Receptor Potential 1 (TRPML1); TRPML1-inducible cells, Ca2+ dye fluorescence, FDSS; hits give low values; inhibition of EC80 agonist-evoked calcium signal; activity change, negative = inhibition, % (no concentration beside the values); Mucolipin-1 (Homo sapiens), Q9GZU1; hit rate 0.02% among 390,000; in the data active means activity change below about -50%; inconclusive means between about -30% and that limit;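 further: stimulus is agonist 54-4 at its EC80 concentration; on the % scale 0 is the no-effect control and ±100 the full control effect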
#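 Calcium fluorescence in TRPML1-DL cells induced overnight with Tet: a 110 s read after compound pin addition, then a 110 s antagonist read after challenge with 54-4 at 4 uM final (EC80).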
# TRPV1 agonist – HTS Assay for Compounds that Act as Agonists of the Vanilloid Receptor 1. hit rate 0.19% among 320,000. AID 540275, 2011. activation, % at 8.33 µM. Transient receptor potential cation channel subfamily V member 1 (Homo sapiens), Q8NER1. TRPV1-expressing cells, Fluo-8 calcium influx, agonist mode; in the data active means activation above about 80%; inconclusive means between about 30% and that limit; further: 0% is about no effect
#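 Fluo-8 calcium influx in TRPV1-expressing cells, kinetic read (ex 480/em 520 nm). Compound added and read 3 min for agonist activity, followed by capsaicin at EC20 final and 2 min further read for enhancement.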
# * hit, by the source's call; ? = inconclusive; nt = no result given. Hits are enriched below; roughly 0.41% of the tested compounds scored in any of these assays.
SMILES,TRPV1 potentiator,LDHA block,TRPML1 ag,TRPML1 inh,TRPV1 agonist
Cc1cc(/C=C2\NC(=S)N(C)C2=O)ccc1N1CCCC1,-1.0,0.3,94.0*,-10.8,88.9*
CCCCNc1nc2c(c(=O)n(C)c(=O)n2C)n1Cc1ccc(F)cc1,nt,-1.6,nt,nt,nt
CCCOC(=O)c1c(-c2cccc(C)c2)csc1NC(=O)c1ccncc1,nt,-6.5,nt,nt,nt
Cc1cc(=O)[nH]c(SCCCOc2ccc(F)cc2)n1,-4.0,-1.3,2.5,-13.3,1.9
COC(=O)c1cccc(NC(=O)c2ccc3c(c2)C(=O)N(C(C)(C)C)C3=O)c1,-12.4,-3.5,2.3,-0.2,107.3*
O=[N+]([O-])c1cc(Br)c(O)c(/C=N/Nc2nnnn2-c2cccc3ccccc23)c1,14.5,-36.8*,1.5,-9.4,3.3
O=S(=O)(O)CC(O)CNC(CO)(CO)CO (stereo not drawn),nt,-3.9,nt,nt,nt
CC(C)(C)C(=O)NC(=S)NNC(=O)c1ccc(-c2ccccc2)cc1,-21.0,-2.0,80.0*,3.8,?
Cc1c(N=c2scc(-c3ccccc3)n2C)c(=O)n(-c2ccccc2)n1C,94.6*,-5.0,-0.4,-7.2,5.1
CC(=O)c1ccc(NC(=O)c2nc(-c3ccccc3)oc2C)cc1,nt,-1.1,nt,nt,nt
COc1ccc(-c2cc(C(F)F)n3ncc(C(=O)Nc4c(C)n(C)n(-c5ccccc5)c4=O)c3n2)cc1,17.5,-12.6,0.7,-0.1,0.5
COc1ccc(NC(=O)c2ccc3ncsc3c2)c2ccccc12,3.3,-4.2,0.7,9.5,88.3*
CCOC(=O)N1CCN(C(=O)c2ccc3nc(-c4ccccc4)c(-c4ccccc4)nc3c2)CC1,-2.4,-2.5,2.1,-1.1,12.9
O=C(Nc1cccnc1)c1ccc(N2CCOCC2)c([N+](=O)[O-])c1,-23.2,-7.2,0.3,-13.4,?
O=C1c2cccnc2C(=O)N1C1CCCCC1,13.2,1.7,1.1,-11.0,-1.1
C=CCNC(=O)c1nn(Cc2ccccc2)c(=O)c2ccccc12,nt,-1.5,nt,nt,nt
CC1=NN(c2nc(C)cc(C)n2)C(=O)C1Cc1ccc(Br)cc1 (stereo not drawn),nt,5.1,nt,nt,nt
CN(C)S(=O)(=O)c1ccc(S(=O)(=O)N(Cc2ccco2)Cc2ccccc2Cl)cc1,-15.6,-3.3,64.0*,-17.9,4.5
O=C(Nc1cccnc1)c1ccc(N2CCCC2)c([N+](=O)[O-])c1,-16.9,-3.9,-0.5,9.0,84.4*
O=C(Nc1ccc(C2=NCCN2)cc1)c1ccc(C(=O)Nc2ccc(C3=NCCN3)cc2)c([N+](=O)[O-])c1,-10.4,-35.6*,0.5,-25.7,-2.4
O=c1cc(-c2ccccc2)oc2cc(O)ccc12,nt,1.5,1.6,4.5,nt
CC(C)c1ccc(NCCC(=O)c2cccs2)cc1,0.4,3.0,0.2,-22.1,89.6*
COc1ccc(CCNC(=O)CCc2ccc(S(=O)(=O)NC(C)C)cc2)cc1OC,5.6,-1.2,2.4,-0.6,-3.8
O=C(CSc1ccc2c(c1)OCCCO2)Nc1cccc2ccccc12,nt,-16.4,nt,nt,nt
Cc1cc(C(=O)OCC(=O)Nc2ccc(F)c(F)c2F)c2ccccc2n1,nt,-1.9,nt,nt,nt
SMILES,TRPV1 potentiator,LDHA block,TRPML1 ag,TRPML1 inh,TRPV1 agonist
COc1ccc(NC(=S)NC(C)C(c2ccccc2)N2CCOCC2)cc1 (stereo not drawn),4.5,-3.2,1.7,20.1,-3.6
CC(C)/C=C1\CC/C(=C\c2ccc(N(C)C)cc2)C1=O,2.6,-3.2,63.6*,-23.5,?
Cc1nc2cc(F)ccc2cc1C(=O)N(C)CC1COc2ccccc2O1 (stereo not drawn),nt,2.0,nt,nt,nt
Cc1sc2ncnc(OCC(=O)N3CC(=O)Nc4ccccc43)c2c1C,95.9*,-5.5,-0.1,-1.6,-2.0
COc1ccc(CN2CCN(CCSc3ccc(C)cc3)CC2)c(OC)c1OC,10.0,-37.5*,-0.1,-15.7,-1.1
COC(=O)NNC(=O)c1ccc(Cl)cc1Cl,1.7,-6.5,-0.1,2.7,-7.3
N#Cc1cccc(NC(=O)CCC(=O)c2ccc3c(c2)OCCCO3)c1,nt,-4.4,nt,nt,nt
Cc1ccc(NC(=O)c2ccc(S(=O)(=O)NCc3ccco3)cc2)cc1,0.7,-4.1,0.3,-6.4,81.9*
Cc1nc(Nc2ccc3c(c2)OCCO3)c2oc3ccccc3c2n1,-2.7,-6.6,-0.9,7.3,81.5*
CCCOc1ccc(-c2nc(C#N)c(NCCCN(CC)CC)o2)cc1,nt,-15.5,nt,nt,nt
COc1ccc(NS(=O)(=O)c2cc(NC(=O)c3cnc(C)cn3)ccc2N2CCCCC2)cc1,-3.2,-1.8,-0.4,44.8,90.2*
CCc1nc(Nc2ccc(O)cc2)c2oc3ccccc3c2n1,-5.8,-6.0,2.8,47.5,?
COc1ccc(C(=O)Sc2ccc(Cl)cc2)cc1,nt,-24.0,nt,nt,nt
O=C(Nc1cccnc1)c1ccc(-c2ccccc2)cc1,-2.4,-2.4,0.3,4.9,87.5*
O=C(C[n+]1c2ccccc2cc2ccccc21)c1ccc(F)cc1,nt,-44.9*,0.5,nt,nt
CCOc1ccc2cc(/C(=N/O)C3CCCCC3)ccc2c1,nt,-3.8,nt,nt,nt
CCOc1c(Cl)cc(CNCc2cccc(C#N)c2)cc1OC,nt,2.6,nt,nt,nt
CCn1nc(C(=O)Nc2nc3c(s2)CC(C)CC3)c2ccccc2c1=O (stereo not drawn),nt,9.8,nt,nt,nt
OCc1cccc(Nc2ncnc3c2oc2ccccc23)c1,nt,-2.9,nt,nt,nt
O=C(Nc1ccc(S(=O)(=O)NCc2ccco2)cc1)c1ccncc1,2.2,-1.3,-0.3,9.1,0.9
Cc1ccc(C(=O)Nc2nc3nc(C)cc(=O)n3[nH]2)cc1,nt,-70.4*,-0.3,-6.6,nt
O=C(O)c1cc2c(ncc3c(=O)n(-c4ccccc4)[nH]c32)s1,nt,-34.6*,-0.4,nt,nt
CCN1CCc2c(sc(NC(=O)c3ccc(S(=O)(=O)N(CC)c4ccccc4)cc3)c2C(N)=O)C1,1.5,-5.2,60.6*,-8.1,28.0
Cc1nc(Nc2ccc(Cl)cc2)c2oc3ccccc3c2n1,0.9,-6.8,0.7,18.0,5.4
Cc1nc2cc(NC(C)C(=O)Nc3cccc(Cl)c3)ccc2o1 (stereo not drawn),nt,3.8,nt,nt,nt
O=C(NCC(c1ccco1)N1CCOCC1)c1cc(=O)c2cc(Br)ccc2o1 (stereo not drawn),nt,-30.9*,nt,nt,nt
O=C1N=C(N2CCCCC2)S/C1=C\c1ccc(Br)cc1,6.5,-1.7,0.3,1.4,86.6*
O=C(Nc1ccncc1)c1cc(-c2cccs2)nc2ccccc12,nt,4.4,nt,nt,nt
CCOC(=O)c1[nH]c(C)c(C(=O)c2ccc(C)cc2)c1C,0.2,-10.0,1.7,1.5,89.6*
COC(=O)c1cccc(COc2ccc(Br)cc2)c1,nt,1.9,nt,nt,nt
